Screens deposited in PubChem by National Center for Advancing Translational Sciences (NCATS).
Only some compounds are listed: those with a hit (about 2.8% of all), similar ones and a draw of the others.
PI4K2A inh: qHTS for small molecular inhibitors of PI4K2A. purified PI4K2A, ADP-Glo luminescence, 1 h; stronger effect = lower value. AID 1346378, 2018. activity change, negative = inhibition, % at 76.9 µM. 420,000 tested, 0.13% active; in the data active means activity change below about -50%; inconclusive means mostly about -30% to -49%;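 further: -100% = wells without enzyme as full effect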
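PI4K2A activity was measured by ADP-Glo luminescence: enzyme (4 ug/mL stock) and phosphatidylinositol (1.2 mM stock) in Tris pH 7.5/MgCl2/EGTA/Triton X-100 buffer were reacted with ATP (300 microM stock) for one hour at ambient temperature.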
PI5P4K alpha inh: qHTS for Inhibitors of phosphatidylinositol 5-phosphate 4-kinase (PI5P4K). Phosphatidylinositol 5-phosphate 4-kinase type-2 alpha (Homo sapiens), P48426. PI5P4Kalpha enzyme, ADP-Glo luminescence, 60 min; stronger effect = lower value. max response, %. 330,000 tested, 1.2% active; active means max response of -50% or lower; inconclusive means between -30% and -50%; inactive means -30% or higher; further: value at the top dose of about 77 µM; on the % scale 0 is the no-effect control and ±100 the full control effect
Target sequence (P48426 whole entry, looked up): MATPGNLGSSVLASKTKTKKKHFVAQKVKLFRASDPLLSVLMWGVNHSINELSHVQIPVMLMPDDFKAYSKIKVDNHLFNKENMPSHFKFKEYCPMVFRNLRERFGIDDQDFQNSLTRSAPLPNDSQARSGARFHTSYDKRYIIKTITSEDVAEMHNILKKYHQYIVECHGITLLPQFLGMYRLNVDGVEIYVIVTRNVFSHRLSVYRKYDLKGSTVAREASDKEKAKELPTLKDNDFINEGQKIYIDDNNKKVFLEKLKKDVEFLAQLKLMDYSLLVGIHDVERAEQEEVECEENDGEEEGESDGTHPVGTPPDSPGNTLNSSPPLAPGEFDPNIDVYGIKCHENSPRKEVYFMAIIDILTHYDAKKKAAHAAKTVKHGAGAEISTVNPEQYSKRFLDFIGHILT
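Controls without substrate or without enzyme flank wells where PI5P4Kalpha converts substrate using 5 microM ATP (final). Incubation lasts 60 minutes at room temperature; ADP formed is read by ADP-Glo luminescence.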
POLI inh: qHTS for Inhibitors of Polymerase Iota. Potency, µM (top dose mostly 115 µM), for inactives: at the top dose activity, negative = inhibition, usual class: inhibitors. Pol iota fluorescent replication assay, 10 min. 390,000 tested, 1% active. DNA polymerase iota (Homo sapiens), Q9UNA4; further: potency means the concentration at half of the fitted maximal effect
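Fluorescent replication assay read twice, at 0 min and 10 min after adding 50 nM (final) substrate. Enzyme (10 nM) and compounds were first incubated 15 min at room temperature; enzyme-free buffer wells were negative controls.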
Pol beta inh: qHTS Assay for Inhibitors of DNA Polymerase Beta; P06746; Pol beta primer extension/strand displacement, fluorescence kinetic; Potency, µM (top dose mostly 114 µM), inactives show at the top dose activity change, negative = inhibition, actives largely listed as inhibitors; 340,000 tested, 1.3% active; AID 485314, 2010; further: potency means the concentration at half of the fitted maximal effect; on the % scale 0 is the no-effect control and ±100 the full control effect
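Values derive from four-parameter Hill fits of normalized kinetic data: reads at 0 and 10 min following addition of 50 nM substrate to 10 nM Pol beta preincubated 15 min with compound.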
Pol eta inh-1: qHTS for Inhibitors of Polymerase Eta. Potency, µM (doses to about 114 µM), without a hit: top-dose activity change, negative = inhibition, most hits filed as inhibitors. 390,000 tested, 1.2% active. DNA polymerase eta (Homo sapiens), Q9Y253. recombinant Pol eta, fluorescent DNA replication assay; further: potency means the concentration at half of the fitted maximal effect; on the % scale 0 is the no-effect control and ±100 the full control effect
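Pol eta (10 nM) was preincubated with compounds for 15 min at room temperature, after which fluorescent replication substrate (50 nM final) was added to start the reaction. Fluorescence was read kinetically at 0 and 10 min.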
Pol kappa inh-1: qHTS for Inhibitors of Polymerase Kappa | DNA polymerase kappa (Homo sapiens), Q9UBT6 | purified Pol kappa, fluorescent DNA synthesis assay, 10 min | Potency, µM (doses to about 107 µM), for inactives: at the highest dose activity, negative = inhibition, hits mostly inhibitors | 400,000 tested, 0.53% active; further: potency means the concentration at half of the fitted maximal effect; on the % scale 0 is the no-effect control and ±100 the full control effect
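10 nM Pol kappa preincubated 15 min at room temperature with compounds, then reaction started with substrate at 50 nM final. Fluorescence read kinetically at 0 and 10 min; buffer-only wells served as negative control.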
GALK inh confirm: Confirmation Assay for Inhibitors of Human Galactokinase (GALK) | shares compounds with Pol eta inh-1 | AID 2015, 2009 | Potency, µM (top dose mostly 115 µM), for the others: top-dose activity, negative = inhibition, most hits filed as inhibitors | 150 tested, 70% active | purified GALK, Kinase-Glo ATP depletion luminescence
GALK redox cs: Confirmatory Assay for Inhibitors of Human Galactokinase (GALK): Phenol-HRP redox assay counterscreen | Potency, µM (doses to about 115 µM), for inactives: at the highest dose activity change, negative = H2O2 signal, hits mostly inhibitors | 150 tested, 40% active | AID 2035, 2009 | Phenol red-HRP H2O2 redox cycling, absorbance 600 nm | shares compounds with Pol eta inh-1
HEK293 viability: Secondary Assay for Inhibitors of Human Galactokinase (GALK): HEK-293 Cell Viability Assay. shares compounds with Pol eta inh-1. HEK-293 viability, ATP luminescence (CellTiter-Glo), 24/48 h. Potency, µM (top dose mostly 46.1 µM), for the others: at the top dose activity change, negative = cytotoxicity, hits mostly inhibitors. 170 tested, 10% active; further: potency means the concentration at half of the fitted maximal effect; on the % scale 0 is the no-effect control and ±100 the full control effect
Pol kappa inh-2: qHTS for Inhibitors of Polymerase Kappa: Confirmatory Assay for Cherry-picked Compounds | purified Pol-kappa, fluorescent strand-displacement substrate | shares compounds with Pol eta inh-1 | Potency, µM, most hits filed as inhibitors | 920 tested, 76% active; further: potency means the concentration at half of the fitted maximal effect
Pol eta inh-2: qHTS for Inhibitors of Polymerase Eta: Confirmatory Assay for Cherry-picked Compounds; shares compounds with Pol eta inh-1; AID 720502, 2013; Potency, µM, usual class: inhibitors; 2,600 tested, 64% active; Pol eta primer extension, TAMRA/BHQ fluorescence, 10 min; further: potency means the concentration at half of the fitted maximal effect
* hit, by the source's call; ? = inconclusive; . = no result shown; [ ] = another dose, or the depositor's remark. Unless noted, the call rests on the fitted dose curve; in most records, active means well fitted curve in the direction sought with a large enough effect; inconclusive means small, poorly fitted or top-dose-only effect, or another doubt; inactive means no such curve, though single readings can be large; an effect the other way counts as inactive or inconclusive.

SMILES	PI4K2A inh	PI5P4K alpha inh	POLI inh	Pol beta inh	Pol eta inh-1	Pol kappa inh-1	Pol eta inh-2	others
COc1cc(/C=N/NC(=O)C(Cc2c[nH]c3ccccc23)NC(=O)OCc2ccccc2)cc([N+](=O)[O-])c1O (stereo not drawn)	-8	-79*	?	50µM*	20µM*	?	?
C=CCc1ccccc1OCCSc1nc(-c2ccc(C(C)(C)C)cc2)nc2cc(=O)[nH]n12	-2	.	?	40µM*	?	-32%	76*
Clc1cccc(CSc2ccc(-c3cccs3)nn2)c1	1	.	12%	11%	-26%	-3%	.
C/C(=N/NC(=O)c1cc2ccccc2cc1O)C1C(=O)c2ccccc2C1=O	1	?	32µM*	?	14µM*	?	?
O=C1C2C3C=CC(CC3)C2C(=O)N1/N=C/c1ccc(O)c(O)c1 (stereo not drawn)	-3	?	?	?	4µM*	?	?
Cc1cccc(Cn2c(CNC(=O)c3ccccc3)nc3ccccc32)c1	-16	.	15%	3%	-15%	12%	.
N=C1/C(=C\c2ccc(SCc3ccco3)o2)C(=O)N=C2SC=NN12	-13	-58*	?	40µM*	14µM*	50µM*	54*
COc1ccc(OC)c(/C=N\Nc2nccs2)c1	6	-27	40%	.	-1%	-3%	.
CCOCCCNc1nc2c(C)cccn2c(=O)c1/C=C1\SC(=S)N(C(C)CC)C1=O (stereo not drawn)	-1	8	16%	17%	79µM*	-9%	.	Pol kappa inh-2=27*
CSc1ccc(/C=C2\CCn3c2nc2cc(C(=O)O)ccc2c3=O)cc1	0	?	92%	-2%	50µM*	-10%	?
O=C1CCCC(O)=C1Sc1ccccc1C(=O)O	-7	-16	32µM*	10µM*	8.9µM*	?	60*
Cc1nc2ccccc2n2c(O)c(CC(=O)O)cc12	-6	.	?	?	79µM*	?	?	Pol kappa inh-2=67*
O=C1N=c2ccccc2=C1c1sc(Nc2cccc(O)c2)nc1O	1	?	-10%	-18%	-10%	-5%	.
CC(C)OC(=O)C(C(=O)C(F)(F)F)c1cc(NS(=O)(=O)c2ccc3ccccc3c2)c2ccccc2c1O (stereo not drawn)	-2	-22	?	-6%	?	-15%	.	GALK inh confirm=?;GALK redox cs=-1%;HEK293 viability=-14%
CC[C@H](C)[C@H](NC(=O)[C@@H]1CCCN1C(=O)[C@H](Cc1cnc[nH]1)NC(=O)[C@@H](NC(=O)[C@H](Cc1ccc(O)cc1)NC(=O)[C@@H](NC(=O)[C@H](CCCN=C(N)N)NC(=O)CNC)C(C)C)[C@@H](C)CC)C(=O)O	.	.	.	.	.	9%[60.1 µM]	.
Cc1[nH]c2ccccc2c1C(c1c[nH]c2ccccc12)c1c(C)[nH]c2ccccc12	.	.	29%	.	.	3%	.
CCc1ccc(NC(=O)CN2C(=O)c3cccc4cccc2c34)cc1	-2	.	-13%	7%	-11%	6%	.
O=C1C(=O)N(c2nccs2)C(c2ccccc2F)/C1=C(\O)c1ccc2c(c1)OCCO2 (stereo not drawn)	4	-11	12%	28%	-12%	-18%	.
O=NCc1ccc([N+](=O)[O-])o1	.	.	.	.	.	-2%[60.1 µM]	.
O=C(COc1ccccc1/C=C\c1[nH]c(=O)[nH]c(=O)c1[N+](=O)[O-])Nc1ccccc1	?	-69*	20µM*	9%	22µM*	-18%	76*	GALK inh confirm=38µM*;GALK redox cs=-11%;HEK293 viability=-5%
O=c1c2ccccc2nc2c3ccccc3c(NCc3ccccn3)nn12	5	3	17%	?	?	-11%	48*	Pol kappa inh-2=27*
COc1ccc(/C=C(\C#N)C(=O)NCCc2ccccc2)cc1OCc1ccccc1	19	-7	10%	-3%	-21%	2%	.
COc1ccccc1C(CNC(=O)c1ccc(NS(=O)(=O)c2ccc(C(C)=O)cc2)cc1)N1CCCC1 (stereo not drawn)	?	-17	32µM*	.	16µM*	?	?
CC(C)c1ccccc1NC(=O)[C@@H]1CCCN1S(=O)(=O)c1cccc2cccnc12	-3	.	.	.	.	.	.
Cc1ccc(SCc2[nH]nc3c2C2(C(=O)Nc4ccc(F)cc42)C(C#N)=C(N)O3)cc1 (stereo not drawn)	1	-3	18%	3%	-15%	-20%	.
SMILES	PI4K2A inh	PI5P4K alpha inh	POLI inh	Pol beta inh	Pol eta inh-1	Pol kappa inh-1	Pol eta inh-2	others
CC(C)Sc1nc2sc3c(c2c2nnc(SCC(=O)NCc4ccco4)n12)CCCC3	-3	?	?	-11%	4.5µM*	-18%	67*
Cc1ccc(NC(=O)CSC2=C(C#N)C(c3ccco3)C3=C(CCCC3=O)N2)cc1 (stereo not drawn)	5	-10	?	3%	-6%	-6%	.
CN1CCN(c2ccc(S(=O)(=O)N3CCCCC3)cn2)CC1	-6	-3	7%	-2%	-17%	6%	.
CCC(c1ccc(OC)cc1)c1cn(C)c2ccccc12 (stereo not drawn)	-2	.	.	.	.	.	.
O=C(C1CCCN(S(=O)(=O)c2ccc([N+](=O)[O-])cc2)C1)N1CCN(Cc2ccccc2)CC1 (stereo not drawn)	3	.	.	.	.	.	.
Cc1nn(-c2ccc3ccccc3c2)c(=O)c2ccccc12	-3	3	-3%	0%	-6%	-10%	.
